# D2 PAM-1 – D2 dopamine receptor (human) potentiation | P14416 | HEK293 T-REx D2, calcium flux, EC20 dopamine potentiation | potentiation, % at 10 µM | actives 0.34% (n = 340,000) | AID 485347;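 active means potentiation over 3 SD above the plate norm, cut at about 30% in these data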; further: 0% is about no effect
#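 Using a no-wash calcium dye in inducible, force-coupled HEK293 Trex cells expressing D2, we tracked fluorescence each second for 180 s after compound, then for 180 s after EC20 dopamine to detect augmented signalling.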
# D2 antag – antagonizes the human D2 dopamine receptor; P14416; HEK293 TREx D2 cells, calcium flux, dopamine EC80; inhibition, % at 10 µM; actives 2% (n = 340,000); AID 485344; in the data active means inhibition above about 30%; inactive means below that, where a call was filed; further: 0% is about no effect
#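 Dopamine at EC80 is the agonist stimulus; test compounds precede it by 180 s. Calcium flux read kinetically in a force-coupled, inducible HEK293 T-REx D2 cell line.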
# B2AR arrestin – recruits beta-arrestin to the human beta2-adrenergic receptor; actives 0.02% (n = 330,000); beta-arrestin recruitment to beta2AR, cell-based reporter; Potency, µM (top dose mostly 46.1 µM), without a hit: at the top dose activation, actives largely listed as activators; AID 492947; P07550; active means well fitted activation curve with a large enough effect;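 further: potency means the concentration at half of the fitted maximal effect; 0% = DMSO controls and full agonism = EC100 isoproterenol or metaproterenol; nearly all actives have a fitted effect of over 65% in size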
# Target sequence (P07550 whole entry, looked up): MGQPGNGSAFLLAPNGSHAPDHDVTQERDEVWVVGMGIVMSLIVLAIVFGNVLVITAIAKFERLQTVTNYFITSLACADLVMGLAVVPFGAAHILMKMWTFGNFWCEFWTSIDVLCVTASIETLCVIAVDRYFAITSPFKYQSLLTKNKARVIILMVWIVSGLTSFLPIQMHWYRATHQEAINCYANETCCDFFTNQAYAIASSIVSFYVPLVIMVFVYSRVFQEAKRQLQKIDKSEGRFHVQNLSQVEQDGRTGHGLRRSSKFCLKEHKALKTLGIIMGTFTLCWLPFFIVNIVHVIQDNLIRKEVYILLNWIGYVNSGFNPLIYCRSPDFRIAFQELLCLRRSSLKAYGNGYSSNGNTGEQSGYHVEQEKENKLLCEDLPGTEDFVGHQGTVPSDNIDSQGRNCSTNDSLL
# D2 ag-1 – agonists of human D2 dopamine receptor | HEK293 T-REx D2 cells, calcium flux agonist mode | activation, % at 2 µM | actives 0.53% (n = 340,000) | P14416;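 active means activation over 3 SD above normal in the single-dose calcium agonist read, cut at about 30% in these data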; further: 0% is about no effect
#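 Tetracycline-induced HEK293 Trex cells with D2 receptor force-coupled to calcium signaling, plated overnight at 30 C and loaded with no-wash calcium dye. Calcium flux read kinetically for 180 s after compound addition; responses flag agonists.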
# D2 PAM-2 – human D2 receptor positive allosteric modulation. potentiation, % (no concentration beside the values). DiscoveRx D2 beta-arrestin cells, luminescence, 90 min; 100% = 57 uM dopamine signal. P14416. actives 0.23% (n = 360,000); in the data active means potentiation above about 50%
#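 PathHunter D2 cells, attached overnight at 37 deg C, received compound in DMSO plus dopamine at EC20 (50 nM final) for 90 min at 37 deg C. Beta-arrestin recruitment was read as luminescence after 1 h with detection reagent at ambient temperature.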
# D2 ag-2 – activates the human D2 dopamine receptor | DiscoveRx PathHunter D2 beta-arrestin, luminescence, 90 min; 100% = 57 uM dopamine signal | P14416 | AID 624465 | activation, % (test concentration not listed) | actives 0.084% (n = 360,000); in the data active means activation above about 40%
#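 Agonist mode: compounds alone added to overnight-plated D2 PathHunter cells for 90 min at 37 C, with 57 uM final dopamine (EC100) defining full response. Beta-arrestin recruitment detected by chemiluminescent reagent, read after 1 h at ambient temperature.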
# The depositor's hits bear a star; ? = inconclusive; . = not tested or not shown. Rows were chosen to be rich in hits. Some 2.4% of all compounds tested hit in one or more screens of this group.
SMILES,D2 PAM-1,D2 antag,B2AR arrestin,D2 ag-1,D2 PAM-2,D2 ag-2
O=C(OCCN1C(=O)c2cccc3c(N4CCOCC4)ccc(c23)C1=O)c1ccc(Cl)cc1Cl,-10.4,26.9,0.1%,36.4*,-18.0,-1.4
Cc1nc2ccccc2c(C)c1C(=O)c1ccccc1,7.2,30.1*,0.2%,1.3,-9.0,-1.0
CCOC(=O)CSc1nnc(CNC(=O)c2ccc(S(=O)(=O)N(C)C)cc2)n1C,2.9,-5.5,-0.9%,0.6,-4.8,1.7
Cc1ccc(N2CC(C(=O)N3CCC(c4nc5ccccc5[nH]4)CC3)CC2=O)cc1C (centres undefined),-11.3,33.6*,0.4%,-0.3,-7.0,0.7
CC1=NN(C(=O)Cn2ccc([N+](=O)[O-])n2)C(O)(C(F)(F)F)C1 (centres undefined),-13.1,0.2,0.2%,1.6,-8.1,-4.2
Cc1ccccc1OCCN1CCCC1,-20.8,-16.0,0.1%,3.0,-3.9,-5.0
O=C(Nc1ccccc1Cl)c1cc[n+]([O-])cc1,-9.2,-8.6,-0.1%,-0.4,-0.5,-1.6
O=C(Cn1c2[n+](c3ccc(C(F)(F)F)cc31)CCCCC2)Nc1ccc(Br)cc1,-24.5,56.2*,-0.1%,-0.1,-8.9,-2.6
CC(=O)NC(c1ccccc1)c1c(O)ccc2ccccc12 (centres undefined),-0.5,2.9,-1.1%,-0.6,-7.8,-5.8
O=C(NCc1ccco1)C1CC(=O)N(CCc2ccccc2)C1 (centres undefined),2.5,4.9,-0.2%,-1.3,1.4,0.5
CNc1ncnc2c1ncn2[C@H]1CN(Cc2cccs2)C[C@@H](CO)O1,.,.,.,.,-4.2,4.9
CCCCCCC(O)(c1ccc(OC)cc1)C(CN1CCOCC1)c1ccccc1 (centres undefined),4.7,30.7*,-1.0%,0.9,-15.6,-3.4
O=C(c1ccc(F)cc1)N(NC(=O)C(O)(c1ccccc1)c1ccccc1)c1ccccc1,-7.1,39.7*,0.8%,3.3,0.4,3.8
Nc1ccc(O)c2c1C(=O)c1ccccc1C2=O,-0.9,-11.1,0.6%,-2.5,-9.8,3.4
O=C(C1CCN(CCCc2ccccc2)CC1)N(CCc1ccccc1)Cc1ccccc1,-23.5,38.7*,0.0%,4.9,-20.1,-0.2
C=CCN(CC=C)Cc1c(C)[nH]c2c(C)c(C)ccc2c1=O,31.5*,5.9,-1.1%,-0.2,-6.2,-3.7
Cc1ccc(NC(=S)N2CCCC(O)C2)cc1 (centres undefined),-0.3,3.9,0.0%,2.8,-8.7,0.7
O=C1C(Nc2cccc(O)c2)=C(N2CCCCC2)C(=O)c2ccccc21,3.8,-4.6,-3.4%,0.4,64.9*,3.9
O=C1N/C(=C/c2cccs2)C(=O)N1Cc1ccccc1F,18.9,2.8,4.3%,0.0,-1.3,-4.9
COc1ccc(-n2c(-c3ccc(Br)cc3)n[nH]c2=S)cc1,-7.6,31.0*,-1.0%,0.3,-4.5,-3.1
COc1ccccc1N1CCN(CCCNc2cc(=O)n(C)c(=O)n2C)CC1,-23.5,64.1*,-0.1%,57.9*,-15.1,-0.8
Cc1ccccc1-c1noc(N)c1C#N,-8.2,13.0,-0.3%,-0.3,76.0*,13.3
O=C(NC1CCN(S(=O)(=O)c2ccccc2C(F)(F)F)CC1)c1ccco1,-8.3,30.3*,-0.3%,-0.3,1.8,-1.0
O=C(NCc1ccccc1OC(F)(F)F)C1CCC(=O)N(Cc2ccccn2)C1 (centres undefined),7.0,-8.5,0.2%,0.4,-6.3,0.3
Cc1cc(-c2onc3ccc(Cl)cc23)ccc1O,0.5,1.1,-0.7%,-2.2,96.6*,?
Nc1c(N(Cc2ccccc2)C(=O)COc2ccc(F)cc2Cl)c(=O)[nH]c(=O)n1Cc1ccccc1,.,.,-0.1%,.,-6.0,-2.5
CCNC(=S)N(Cc1ccc(OC)cc1)C1CC(=O)N(c2ccc(OCC)cc2)C1=O (centres undefined),-2.0,-5.4,0.1%,0.6,-8.8,-3.1
O=C(c1cc(COc2c(F)cccc2F)on1)N1CCC(c2ccccc2Cl)C1 (centres undefined),32.0*,-0.6,-0.5%,0.2,-14.2,-2.0
